# In PubChem BioAssay (Tox21):
# Activity calls are given as the source filed them. Where a call stands in place of a potency, no number is given. The call rests on the fitted dose curve; in most records, active means well fitted curve in the direction sought with a large enough effect in the repeat runs; inconclusive means weak or mixed curves; inactive means flat fitted curve, though single readings scatter.
# Assay: qHTS assay to test for compound auto fluorescence at 460 nm (blue) in HepG2 cell free culture (AID 720685)
# Details: Cell-free culture medium, blue autofluorescence 405/460 nm; series mostly up to 91.3 µM
# Text: U.S. Tox21 Program National Center for Advancing Translational Sciences [NCATS] NIH Chemical Genomics Center [NCGC] U.S. Environmental Protection Agency [EPA] National Institutes of Environmental Health Sciences [NIEHS] National Toxicology Program [NTP] U.S. Food and Drug Administration [FDA] Tox21 Assay Overview: Compound auto fluorescence often interferes with screening of the compound library against various biological targets and signaling pathways. Some of these compounds may have fluorophoric properties. Such properties may interfere with the assay outputs resulting in false positives and/or negatives. To decrease such complications and ensure the compound activities are relevant in terms of biological response, the Tox21 10K compound library was screened for auto fluorescence. From the fluorophores used as reporter signals in our screening assays, the auto fluorescence equivalencies of compounds against three fluorophores have been evaluated: Triamterene, Fluorescein and Rose Bengal sodium for blue, green and red fluorescence, respectively. The fluorescence intensities were measured using Excitation/Emission wavelengths at 405/460nm, 485/535nm and 540/590nm for blue, green and red labels, respectively. This assay includes the blue fluorescence data.
# Tox21 Assay Protocol Summary: 5 uL of culture medium (MEM containing 10% FBS) per well was dispensed into black wall/clear bottom 1536-well plates using a Multidrop Combi Dispenser (ThermoFisher Scientific, Waltham, MA). After 23 nL compound or DMSO vehicle was transferred into assay plate by a pintool work station (Kalypsys, San Diego, CA), fluorescence intensities in the assay plates were measured by an Envision (PerkinElmer, Shelton, CT) plate reader using three labels for measuring blue, green and red fluorescence at […] 460, 535 and 590nm respectively.
row,Structure (SMILES),Potency
1,Clc1cccc(Cl)c1NC1=NCCN1,inactive
2,CC(=O)OCc1ccc2c(c1)OCO2,inactive
3,C=CC(C)(C)C,inactive
4,CN1CCCC1=O,inactive
5,O=c1n(CCCN2CCN(c3cccc(Cl)c3)CC2)nc2ccccn12,inactive
6,CC(CN1c2ccccc2Sc2ccccc21)N(C)C (stereo not given),inactive
7,N#CCC(=O)O,inactive
8,C1CCCNCC1,inactive
9,CCCCC(=O)O,inactive
10,O=C1C(N(CO)C(=O)NCO)N(CO)C(=O)N1CO (stereo not given),inactive
11,COc1ccccc1[N+](=O)[O-],inactive
12,O=C1OC(=O)c2c(Cl)c(Cl)c(Cl)c(Cl)c21,inactive
13,CC(=O)Nc1ccc(CC(=O)O)cc1,inactive
14,COc1ccc2cc3[n+](cc2c1OC)CCc1cc2c(cc1-3)OCO2,inactive
15,COCN(COC)c1nc(N(COC)COC)nc(N(COC)COC)n1,inactive
16,CC/C=C(\C(=O)N[C@@H]1C(=O)N2C(C(=O)OCOC(=O)C(C)(C)C)=C(COC(N)=O)CS[C@H]12)c1csc(N)n1,inactive
17,Cc1ccc(Cl)cc1,inactive
18,CCCN(CCC)C(=O)SCC,inactive
19,Cc1ccc(C(C)C)cc1,inactive
20,Cc1ccc([N+](=O)[O-])cc1N,inactive

row,Structure (SMILES),Potency
1,COc1ccc([C@@H]2CC(=O)c3c(O)cc(O[C@@H]4O[C@H](CO[C@@H]5O[C@@H](C)[C@H](O)[C@@H](O)[C@H]5O)[C@@H](O)[C@H](O)[C@H]4O)cc3O2)cc1OC,inactive
2,O=C(NCC1CCCCN1)c1cc(OCC(F)(F)F)ccc1OCC(F)(F)F (stereo not given),inactive
3,Nc1cccc(C(F)(F)F)c1,inactive
4,CN=C(NC#N)NCCSCc1nc[nH]c1C,inactive
5,Cc1ccncc1,inactive
6,CCn1cc(C(=O)O)c(=O)c2cc3c(cc21)OCO3,inactive
7,Cc1ncc(CO)c(CO)c1O,inactive
8,O=C(c1ccccc1)c1ccc(O)c(O)c1O,inactive
9,CC(=O)C(C)C,inactive
10,CC(=O)OC(C)(C)C1CC=C(C)CC1 (stereo not given),inactive
11,OC1CCCCC1,inactive
12,NC1CCCCC1N (stereo not given),inactive
13,CCCCCCC(=O)O,inactive
14,C=C1C[C@]23C[C@@]1(O)CC[C@H]2[C@@]12C=C[C@H](O)[C@@](C)(C(=O)O1)[C@H]2[C@@H]3C(=O)O,inactive
15,O=C(O)Cc1c[nH]c2ccccc12,inactive
16,CCCOC(=O)NCCCN(C)C,inactive
17,COc1cc(NC(=O)CC(C)=O)c(OC)cc1Cl,inactive
18,COc1c2ccoc2cc2oc(=O)ccc12,inactive
19,C[Si](C)(C)N[Si](C)(C)C,inactive
20,Cc1nnc(NS(=O)(=O)c2ccc(N)cc2)s1,inactive
